# Laboratory results published in article PMC6792352, “Limited Chemical Structural Diversity Found to Modulate Thyroid Hormone Receptor in the Tox21 Chemical Library” (Environmental Health Perspectives, 2019).
# Where a name gives a salt, the structure may show the parent alone.
# Test system: thyroid hormone receptor (endogenous TRα and TRβ)
# Design: species or system GH3-TRE-Luc (rat pituitary); GH3-TRE-Luc luciferase reporter, antagonist mode against 1 nM T3, loss of signal, qHTS
# Settings: read-out: Average AC50 (uM) GH3-TRE-Antag, antagonist mode, 1 nM T3, no GH3 cytotoxicity hit
row,SMILES,AC50
1,COc1ccc(Nc2ccccc2)c(C)c1 [4-Methoxy-2-methyl-N-phenylaniline],52.5 µM
2,CCN(CC)CCNC(=O)c1cc(Br)c(N)cc1OC [Bromopride],38.6 µM
3,CCCCCCC[N+](CC)(CC)CCCCc1ccc(Cl)cc1 [Clofilium tosylate],16.3 µM
4,CS(=O)(=O)Nc1ccc([N+](=O)[O-])cc1Oc1ccccc1 [Nimesulide],> 20 µM
5,O=C(O)Cc1ccccc1Nc1c(Cl)cccc1Cl [Diclofenac sodium],> 50 µM
6,C[C@]12CC[C@@H]3c4ccc(O)cc4CC[C@H]3[C@@H]1CC[C@@H]2O [17beta-Estradiol],31.7 µM
7,CON(C)C(=O)Nc1ccc(Cl)c(Cl)c1 [Linuron],61.4 µM
8,"O=C(c1ccccc1)c1ccc(O)cc1O [2,4-Dihydroxybenzophenone]",87 µM
9,N#CC(c1ccc(Cl)cc1)c1c(Cl)cc(-n2ncc(=O)[nH]c2=O)cc1Cl (stereo not drawn) [Diclazuril],4.7 µM
10,O=c1c(-c2ccc(O)cc2)coc2cc(O)ccc12 [Daidzein],87.6 µM
11,Nc1ccc2c3c(cccc13)-c1ccccc1-2 [3-Aminofluoranthene],40.9 µM
12,"COc1ccc(C(=O)c2ccccc2O)c(O)c1 [2,2'-Dihydroxy-4-methoxybenzophenone]",> 20 µM
13,Sc1ccccc1 [Benzenethiol],44.5 µM
14,"O=C(CS)OCCOC(=O)CS [Ethane-1,2-diyl bis(sulfanylacetate)]",51.5 µM
15,CCCCCCCCCCCCCCn1cc[n+](C)c1 [1-Methyl-3-tetradecylimidazolium hexafluorophosphate],68.5 µM
